Calls of active or inactive are those of the source.

A short description of assay [1]: small molecules captured by biotinylated probe aFSTL3 – biochemical, small-molecule microarray, fluorescence 635/667, stem cell growth factor project, primary screen (AID 1064).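 Also: measures binding of the biotinylated anti-FSTL3 antibody to printed compounds.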 The following applies: higher = more signal.
Assay [2] is described as follows: binders from COS7 lysate, DM2A8 probe, primary screen, torsin A project, cell lysate, small-molecule microarray, fluorescence 635/667 (AID 1065). As to conditions: higher = more signal, COS7 lysate expressing mutant human TOR1A.
Assay [3] in a line: small molecules captured by biotinylated probe aFGF2 – biochemical, small-molecule microarray, fluorescence 635/667, stem cell growth factor project, primary screen (AID 1067).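 Also: measures binding of biotinylated aFGF2 protein to printed compounds on slides; z-score merges feature fluorescence and signal-to-noise across triplicate slides.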 The following applies: higher = more signal.
A short description of assay [4]: small molecules captured by biotinylated probe aFGF10 – biochemical, small-molecule microarray, fluorescence 635/667, stem cell growth factor project, primary screen (AID 1071).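 Also: score merges 667 nm spot intensity and signal to noise from triplicate slides.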 The following applies: higher = more signal.
In assay [5] the target is Neurogenic locus notch homolog protein 2 (Homo sapiens) (UniProt Q04721). As to the kind of experiment: small molecules binding Notch2 protein – biochemical, small-molecule microarray, 635 nm fluorescence, stem cell growth factors, primary screen (AID 1073). As to conditions: higher = more signal.
The target in assay [6] is Pro-neuregulin-1, membrane-bound isoform (Homo sapiens) (UniProt Q02297). Nature of the assay: small molecules binding neuregulin-1 protein – biochemical, small-molecule microarray, fluorescence 635/667, psychiatric disease protein project, primary screen (AID 1075).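 Also: score combines 667 nm spot fluorescence with signal to noise.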 As to conditions: NRG1 binding, 635 nm fluorescence, higher = more signal.
Assay [7] deals with Neuregulin-1 EGF-like domain. As to the kind of experiment: small molecules binding NRG1 EGF domain – biochemical, small-molecule microarray, 635 nm fluorescence, primary screen (AID 1081).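 Also: binding of the protein to compounds printed on small-molecule microarray slides.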 As to conditions: higher = more signal.
Assay [8] can be described thus: FRG1 expression reporter modulators in myotubes – cell-based, C2C12 myotubes, firefly/Renilla luciferase, luminescence, FRG1 inhibition for FSHD, primary screen (AID 1084). As to conditions: FRG1 promoter luciferase, higher = more signal, called active from +8 up or from −8 down.
Assay [9] can be described thus: small molecules captured by biotinylated probe aFST – biochemical, small-molecule microarray, fluorescence 635/667, stem cell growth factor project, primary screen (AID 1086).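 Also: score merges 667 nm fluorescence with signal-to-noise of each printed compound spot.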 As to conditions: higher = more signal.
Assay [10] is described as follows: binders of probe aHhip on microarray, primary screen, stem cell growth factor project, biochemical, small-molecule microarray, fluorescence 635/667 (AID 1087).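 Also: score merges spot fluorescence at 667nm with spot signal to noise ratio.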 As to conditions: higher = more signal.
Assay [11] has as its system PRMT1 (protein arginine N-methyltransferase 1). As to the kind of experiment: small molecules binding arginine methyltransferase PRMT1 – biochemical, small-molecule microarray, 635 nm fluorescence, primary screen (AID 1088).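 Also: binding of Prmt1 protein to compounds spotted on small-molecule microarray slides.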 As to conditions: higher = more signal.
Assay [12] is described as follows: growth effects on S. cerevisiae YJM789 – YJM789 clinical isolate, OD600, 24 h, basal, primary screen (AID 1089).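 Also: growth of clinical yeast isolate S. cerevisiae YJM 789 seeded 1000 cells per well; test concentration not given here.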 The following applies: higher = more signal, called active from +8 up or from −8 down.
Assay [13] can be described thus: S. pombe growth modifiers, basal conditions – strain 972, OD600, 24 h, no modulator, primary screen (AID 1090).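 Also: basal condition with compound alone and no growth modifier present; test concentration not given here.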 As to conditions: S. pombe 972 growth, higher = more signal, called active from +8 up or from −8 down.
Assay [14] in a line: budding yeast growth modifiers under rapamycin – strain BY4716, OD600, 96 h, primary screen (AID 1091). Also: test concentration not given here. The following applies: S. cerevisiae BY4716 + rapamycin, higher = more signal, called active from +8 up or from −8 down.
Assay [15] has as its target Torsin-1A-interacting protein 2 (Homo sapiens) (UniProt Q8NFQ8). As to the kind of experiment: small molecules binding lysate-expressed LULL1 – cell lysate, human LULL1 lysate, 635/667 nm fluorescence, primary screen (AID 1092).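 Also: score merges per-feature 667 nm fluorescence with signal-to-noise.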 As to conditions: small-molecule microarray, hLULL1 lysate binding, 635 nm fluorescence; higher = more signal.
Assay [16] can be described thus: optical density change of DRC41 E. coli – strain DRC41, OD650, 24 h, E. coli filamentation project, primary screen (AID 1093).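 Also: MC1000 strain lacking acrAB efflux and sulA so SOS filamentation is blocked; test concentration not given here.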 The following applies: E. coli DRC41 growth, higher = more signal, called active from +8 up or from −8 down.
The nature of assay [17]: probe aLefty2 binding to arrayed compounds – biochemical, biotinylated probe, 635/667 nm fluorescence, primary screen (AID 1094).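 Also: score merges spot fluorescence near 667 nm with spot signal-to-noise ratio.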 As to conditions: small-molecule microarray, higher = more signal.
Assay [18] relates to Noggin (protein binding on small-molecule microarray). As to the kind of experiment: small molecules binding Noggin protein – biochemical, 635/667 nm fluorescence, primary screen (AID 1095).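 Also: score merges 667 nm feature fluorescence with signal to noise over triplicate slides.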 As to conditions: 635 nm fluorescence, higher = more signal.
Assay [19] addresses Neurogenic locus notch homolog protein 3 (Homo sapiens) (UniProt Q9UM47). As to the kind of experiment: small molecules binding NOTCH3 protein – biochemical, 635/667 nm fluorescence, primary screen (AID 1096). The following applies: small-molecule microarray, 635 nm fluorescence, higher = more signal.
A short description of assay [20]: probe aEGFR binding to arrayed compounds – biochemical, biotinylated probe, 635/667 nm fluorescence, primary screen (AID 1097).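 Also: probe is a biotinylated anti-EGFR antibody binding compounds printed on slides; score combines fluorescence near 667 nm and signal to noise of each spot.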 As to conditions: small-molecule microarray, higher = more signal.

Torsin-1A-interacting protein 2 (Homo sapiens), sequence (Q8NFQ8 whole entry, looked up): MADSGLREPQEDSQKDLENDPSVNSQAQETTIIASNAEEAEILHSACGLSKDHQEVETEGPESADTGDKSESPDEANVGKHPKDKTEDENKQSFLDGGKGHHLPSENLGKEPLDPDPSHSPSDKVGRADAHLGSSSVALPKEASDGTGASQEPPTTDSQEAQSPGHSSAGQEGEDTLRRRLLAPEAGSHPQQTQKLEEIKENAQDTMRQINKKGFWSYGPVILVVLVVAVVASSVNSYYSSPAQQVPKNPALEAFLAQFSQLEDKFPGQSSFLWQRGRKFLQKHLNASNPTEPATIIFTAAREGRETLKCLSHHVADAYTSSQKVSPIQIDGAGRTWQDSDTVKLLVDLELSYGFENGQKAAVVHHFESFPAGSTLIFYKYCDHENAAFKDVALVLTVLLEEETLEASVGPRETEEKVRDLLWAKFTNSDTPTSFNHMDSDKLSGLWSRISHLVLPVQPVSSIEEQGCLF
Pro-neuregulin-1, membrane-bound isoform (Homo sapiens), sequence (Q02297 whole entry, looked up, the tested form may be a part, canonical isoform): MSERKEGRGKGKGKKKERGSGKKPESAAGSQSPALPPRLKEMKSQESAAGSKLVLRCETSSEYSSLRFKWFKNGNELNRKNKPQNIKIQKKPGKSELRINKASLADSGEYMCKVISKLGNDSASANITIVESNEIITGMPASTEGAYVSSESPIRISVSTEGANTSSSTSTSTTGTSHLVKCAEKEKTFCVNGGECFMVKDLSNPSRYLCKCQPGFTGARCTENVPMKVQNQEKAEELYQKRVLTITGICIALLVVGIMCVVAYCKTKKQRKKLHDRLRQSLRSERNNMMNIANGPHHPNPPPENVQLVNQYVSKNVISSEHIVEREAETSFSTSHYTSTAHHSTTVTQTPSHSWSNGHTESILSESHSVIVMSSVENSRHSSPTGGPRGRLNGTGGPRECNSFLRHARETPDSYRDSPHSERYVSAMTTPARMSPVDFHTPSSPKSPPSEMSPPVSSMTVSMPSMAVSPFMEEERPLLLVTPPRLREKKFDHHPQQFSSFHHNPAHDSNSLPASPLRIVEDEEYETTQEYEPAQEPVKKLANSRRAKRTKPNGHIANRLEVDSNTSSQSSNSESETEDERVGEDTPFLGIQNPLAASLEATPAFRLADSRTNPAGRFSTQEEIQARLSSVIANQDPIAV
Neurogenic locus notch homolog protein 3 (Homo sapiens), sequence (Q9UM47 whole entry, looked up): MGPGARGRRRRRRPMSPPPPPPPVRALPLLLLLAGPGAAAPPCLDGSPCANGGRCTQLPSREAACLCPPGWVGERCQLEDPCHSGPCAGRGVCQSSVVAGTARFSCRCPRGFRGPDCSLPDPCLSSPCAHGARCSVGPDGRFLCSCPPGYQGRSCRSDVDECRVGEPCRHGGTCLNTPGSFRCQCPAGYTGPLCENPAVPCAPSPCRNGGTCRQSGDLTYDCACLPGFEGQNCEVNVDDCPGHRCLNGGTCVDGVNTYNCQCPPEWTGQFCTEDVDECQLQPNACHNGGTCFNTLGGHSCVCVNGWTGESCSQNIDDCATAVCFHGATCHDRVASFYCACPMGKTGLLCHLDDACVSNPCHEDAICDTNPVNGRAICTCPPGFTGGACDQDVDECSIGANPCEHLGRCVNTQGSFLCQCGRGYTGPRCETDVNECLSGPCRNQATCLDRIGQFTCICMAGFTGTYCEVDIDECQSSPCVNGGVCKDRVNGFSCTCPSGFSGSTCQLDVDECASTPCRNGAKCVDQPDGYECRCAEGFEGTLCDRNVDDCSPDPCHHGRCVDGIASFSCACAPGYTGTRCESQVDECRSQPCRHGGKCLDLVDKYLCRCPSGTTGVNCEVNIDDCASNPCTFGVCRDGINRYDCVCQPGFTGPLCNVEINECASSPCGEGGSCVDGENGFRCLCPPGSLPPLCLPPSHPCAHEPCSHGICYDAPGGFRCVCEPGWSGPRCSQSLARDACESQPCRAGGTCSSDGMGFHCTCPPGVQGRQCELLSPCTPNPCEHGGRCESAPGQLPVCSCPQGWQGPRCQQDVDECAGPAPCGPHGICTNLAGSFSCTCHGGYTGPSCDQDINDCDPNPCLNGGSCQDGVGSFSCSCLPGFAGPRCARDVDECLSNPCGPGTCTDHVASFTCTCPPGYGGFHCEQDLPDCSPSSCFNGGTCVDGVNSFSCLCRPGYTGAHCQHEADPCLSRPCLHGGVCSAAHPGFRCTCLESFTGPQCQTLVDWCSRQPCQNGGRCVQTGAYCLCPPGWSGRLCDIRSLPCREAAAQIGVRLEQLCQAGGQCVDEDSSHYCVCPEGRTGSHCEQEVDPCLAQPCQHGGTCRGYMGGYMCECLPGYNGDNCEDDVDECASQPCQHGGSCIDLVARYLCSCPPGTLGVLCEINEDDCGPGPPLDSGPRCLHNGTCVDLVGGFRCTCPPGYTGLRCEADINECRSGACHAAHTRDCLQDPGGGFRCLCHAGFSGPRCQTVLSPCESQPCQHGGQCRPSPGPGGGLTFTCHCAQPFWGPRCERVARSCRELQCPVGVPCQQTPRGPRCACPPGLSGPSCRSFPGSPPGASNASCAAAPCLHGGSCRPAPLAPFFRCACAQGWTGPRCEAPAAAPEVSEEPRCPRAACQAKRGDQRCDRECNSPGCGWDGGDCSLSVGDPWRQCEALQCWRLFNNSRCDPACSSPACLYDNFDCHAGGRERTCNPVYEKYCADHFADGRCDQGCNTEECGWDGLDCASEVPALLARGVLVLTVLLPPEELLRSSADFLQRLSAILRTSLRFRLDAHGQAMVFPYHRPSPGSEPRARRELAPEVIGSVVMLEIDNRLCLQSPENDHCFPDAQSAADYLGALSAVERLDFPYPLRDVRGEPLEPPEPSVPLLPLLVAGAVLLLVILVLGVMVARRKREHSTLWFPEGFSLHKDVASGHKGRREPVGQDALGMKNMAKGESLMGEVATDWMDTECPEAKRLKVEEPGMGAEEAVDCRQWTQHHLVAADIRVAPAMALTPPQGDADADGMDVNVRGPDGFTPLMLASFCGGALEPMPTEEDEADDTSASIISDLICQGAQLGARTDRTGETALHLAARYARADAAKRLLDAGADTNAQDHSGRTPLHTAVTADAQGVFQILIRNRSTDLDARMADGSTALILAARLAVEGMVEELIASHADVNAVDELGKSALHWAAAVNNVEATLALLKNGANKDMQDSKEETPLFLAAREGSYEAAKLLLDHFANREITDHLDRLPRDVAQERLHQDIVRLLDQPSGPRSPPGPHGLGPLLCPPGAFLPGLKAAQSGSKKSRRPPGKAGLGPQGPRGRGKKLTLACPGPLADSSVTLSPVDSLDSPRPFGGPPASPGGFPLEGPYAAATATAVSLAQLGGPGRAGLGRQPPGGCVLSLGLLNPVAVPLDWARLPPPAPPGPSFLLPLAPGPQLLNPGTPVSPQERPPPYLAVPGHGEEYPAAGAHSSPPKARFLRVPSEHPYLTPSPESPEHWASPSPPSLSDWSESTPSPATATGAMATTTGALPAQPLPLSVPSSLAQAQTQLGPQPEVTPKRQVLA

With `CCCC[C@H]1CN2[C@@H](CC[C@@H](C)[C@@H]2c2ccc(Br)cc2)C(=O)O1`, the composite z-score in assay [1] was -0.333; in [2] it was 0.389; in assay [3] it was -0.0894; in [4] it was -0.947; in [5], 0.564; in assay [6], 1.19. Also, the composite z-score in [7] is 1.11; in [9], 0.253; in assay [10], 0.0722; in [11] it was 1.56; in assay [15] it was 1.28; in assay [17] it was -0.109. Moreover, the composite z-score in assay [18] was 0.444; in assay [19] it was 0.728; in assay [20], -0.0616. Moreover, the z-score was -0.374 (inactive) in assay [8]; 0.149 (inactive) in assay [12]; -16.5 (active) in [13]; -0.435 (inactive) in [14]; 0.0173 (inactive) in assay [16].

As for `CCN1C(=O)[C@H]2[C@@H]3C(=CC[C@H]2C1=O)C(=O)[C@H]1O[C@H]1[C@H]3O`, the composite z-score in assay [1] is -0.538; in [2] it was -0.0147; in assay [3], -0.0996; in [4] it was 0.465; in [5], 0.613; in [6] it was 0.0141. For the same compound, the composite z-score was 0.73 in [7]; 0.167 in assay [9]; -0.0346 in [10]; 0.833 in [11]; -0.176 in [15]; -0.138 in assay [17]. For the same compound, the values for the composite z-score in assay [18], in assay [19] and in [20] were 0.609, 0.732 and 0.0107, respectively. Further, the z-score was -2.63 (inactive) in assay [8]; 0.367 (inactive) in [12]; -0.3 (inactive) in assay [13]; 0.247 (inactive) in assay [14]; -0.763 (inactive) in assay [16].

Regarding `CC(CCN1CCCc2nc(C)c(C)cc21)=NOC[C@@H](O)COCc1ccco1`, the composite z-score was 2.02 in assay [1]; 3.09 in assay [2]; 0.529 in assay [3]; 0.0131 in [4]; 0.164 in assay [5]; -0.0146 in assay [6]. Besides, the composite z-score in assay [7] amounted to 0.919; in assay [9], 2.79; in [10], 3.19; in [11], 1.53; in assay [15], 0.0346; in [17], 1.27. Besides, the composite z-score in [18] was 2.32; in assay [19], 1.07; in assay [20], 1.15. Further, the z-score is 1.05 (inactive) in assay [8]; -1.86 (inactive) in [12]; 0.544 (inactive) in assay [13]; -0.831 (inactive) in assay [14]; 0.798 (inactive) in assay [16].

In the case of `CC(CCC(=O)OC[C@H]1O[C@H](C#Cc2ccccc2)C=C[C@@H]1Oc1ccc(C)cc1)=NOC(C)CN1CCCc2nc(C)c(C)cc21` (stereo not given in full), the composite z-score in [1] is -0.293; in assay [2], 0.0877; in assay [3], -0.0783; in assay [4], 0.413; in assay [5], 0.869; in [6] it was 0.617. Moreover, the composite z-score in assay [7] was 0.684; in [9], 0.69; in assay [10] it was -0.0319; in assay [11], 1.33; in assay [15], 1.5; in assay [17] it was -0.0849. For the same compound, the composite z-score in [18] was 0.538; in assay [19], 0.894; in assay [20] it was -0.0267. Also, the z-score in [8] was 0.517 (inactive); in assay [12], 2.01 (inactive); in assay [13], -1.77 (inactive); in [14] it was -0.49 (inactive); in [16] it was 0.915 (inactive).

For `CO[C@@H](C(C)C)[C@@H](C)C1OC(=O)CC1O` (stereo not given in full), the composite z-score is -0.156 in assay [1]; -0.126 in [2]; -0.15 in assay [3]; 0.0406 in assay [4]; -0.402 in [5]; -0.361 in assay [6]. Besides, the composite z-score in [7] was 0.625; in assay [9], -0.192; in assay [10], -0.0193; in [11] it was -0.255; in assay [15], 0.338; in assay [17], -0.161. The composite z-score is -0.614 in assay [18], -0.716 in assay [19] and -0.195 in assay [20]. The z-score was 0.35 (inactive) in assay [8]; 0.0031 (inactive) in assay [12]; 0.0183 (inactive) in assay [13]; -0.582 (inactive) in assay [14]; 0.457 (inactive) in assay [16].

(Values after PubChem BioAssay.)
